SARS PLP yeast: qHTS of Yeast-based Assay for SARS-CoV PLP; S. cerevisiae expressing SARS-CoV PLpro, growth rescue; Potency, µM (series often up to 32.9 µM), usual class: activators; 330,000 tested, 0.19% active; AID 485353, 2010; calls by dose curve; also: nearly all actives have a fitted effect of over 55% in size
CHX counter: Cycloheximide Counterscreen for Small Molecule Inhibitors of Shiga Toxin; cell reporter, cycloheximide protein synthesis inhibition counterscreen; max response, %; 300,000 tested, 12% active; AID 2314, 2010; in the data active = max response mostly above about 13%, no sharp cut-off; inactive = mostly below about 14%; also: read at 38.3 µM for the half of the compounds with a filed dose
Shiga toxin inh: A qHTS for Small Molecule Inhibitors of Shiga Toxin | 290,000 tested, 9.2% active | Vero cells, Shiga toxin protein synthesis inhibition reporter | inhibition, % at 38.7 µM; in the data active = inhibition mostly above about 28%, no sharp cut-off; inactive = mostly below about 43%
NS1 function inh: qHTS Assay for Inhibitors of Influenza NS1 Protein Function | Potency, µM (highest dose often 46.1 µM) | 270,000 tested, 0.4% active | AID 2326, 2010; calls by dose curve; also: actives are rising curves; nearly all actives have a fitted effect of over 50% in size
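In this qHTS, NS1 from influenza A is expressed in budding yeast, where it slows growth. Cells are switched from glucose to 2% galactose medium (pH 6.0, -URA), treated with compound, and growth recovery is read at OD600.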
Pf growth 96h: Primary qHTS for delayed death inhibitors of the malarial parasite plastid, 96 hour incubation; P. falciparum luciferase reporter growth, 96 h; Potency, µM (series often up to 28.7 µM), usual class: inhibitors; 320,000 tested, 6.9% active; AID 504834, 2011
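Luminescence readout: decreased luciferase signal marks inhibited growth of reporter-expressing P. falciparum in infected red cells (2% hematocrit, 0.05% parasitemia final), exposed to compound two generations (96 h, 37 C, 5% CO2).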
Pf growth 48h: Primary qHTS for delayed death inhibitors of the malarial parasite plastid, 48 hour incubation. 310,000 tested, 5.9% active. P. falciparum luciferase growth in erythrocytes, 48 h. Potency, µM (titrated, usually from 28.7 µM), hits mostly inhibitors
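Read-out is firefly luciferase luminescence from an integrated reporter in P. falciparum, so falling signal marks reduced parasite growth. Infected erythrocytes were at 2% hematocrit and 0.1% parasitemia (final) in Albumax-supplemented RPMI 1640.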
Each line names hits and unclear results; the compound was inactive in the other large screens. Sampled rows, rich in hits. Any-hit rate of the full collection: about 21%. Unless noted, calls follow the shape of the dose curve; as a rule, active = well fitted inhibition curve with a large enough effect; inconclusive = small, poorly fitted or top-dose-only effect, or another doubt; inactive = no such curve, though single readings can be large or run the other way.

C/C(=N\Nc1cccc2cccnc12)c1ccc(N)cc1	CHX counter 36, Shiga toxin inh 119
Cc1c2ccccc2c(C)c2c1ccc1ccccc12	Pf growth 96h 0.66µM, Pf growth 48h 0.93µM (no result: SARS PLP yeast, CHX counter, Shiga toxin inh, NS1 function inh)
Cc1cccc(Nc2nc(Cl)ncc2F)c1C	none (no result: Shiga toxin inh)
COc1ccc(CNC(=O)C/C(C)=N/NC(=O)COc2ccc(Br)cc2)cc1	none
NS(=O)(=O)c1cccc(NC(=O)COC(=O)CNC(=O)c2ccc(-c3ccccc3)cc2)c1	none (no result: CHX counter, Shiga toxin inh, NS1 function inh)
CCOC(=O)c1ccc(-n2c(=O)[nH]c3ccccc3c2=O)cc1	Pf growth 96h inconclusive (no result: Pf growth 48h)
CCOc1cc(CNc2ccc(OC)cc2)cc(Br)c1OCC(=O)NC(C)(C)C	Pf growth 96h 9.3µM, Pf growth 48h inconclusive
CCN(CC)S(=O)(=O)c1cccc(N=Nc2c(O)c3ccccc3oc2=O)c1	none
S=C1NC2(CCCCC2)Cc2ccccc21	Pf growth 96h 11.7µM, Pf growth 48h inconclusive
COc1ccc(Nc2cc(Cl)nc(N)n2)cc1OC	none (no result: NS1 function inh)
COc1ccc(-n2c(Cc3ccccc3)nnc2SCC(=O)N2CCCc3ccccc32)cc1	Pf growth 96h inconclusive, Pf growth 48h 12µM
O=C(CN(Cc1ccco1)Cc1ccco1)Nc1cc(S(=O)(=O)N2CCCCC2)ccc1Cl	Pf growth 96h inconclusive, Pf growth 48h 13µM (no result: CHX counter, Shiga toxin inh, NS1 function inh)
Cc1nonc1CN(C)C(=O)CC1C(=O)NCCN1Cc1cccc(C(F)(F)F)c1 (stereo unspecified)	Pf growth 96h 10µM
c1coc(-c2ccnc(-c3ccncc3)n2)c1	none
Cc1cnc(NC(=O)C2CCC(C(C)(C)C)CC2)s1 (stereo unspecified)	CHX counter 19.7, Pf growth 96h inconclusive
COC(=O)[C@]1(C)N[C@H](c2ccc(-c3ccccc3)cc2)[C@@H]2C(=O)N(C)C(=O)[C@@H]21	Pf growth 96h inconclusive, Pf growth 48h inconclusive (no result: CHX counter, Shiga toxin inh, NS1 function inh)
CCn1cc(C(=O)Nc2ncccc2O)c(=O)c2cc(F)c(N3CCN(C(=O)c4ccco4)CC3)cc21	Pf growth 96h 4.65µM, Pf growth 48h inconclusive
COc1ccc(CN2CC(=O)N(c3cc(Cl)ccc3OC)C2=S)cc1OC	Pf growth 48h 9.3µM
CC(C)Cn1c(=O)c2c(nc3n2CCCN3CCc2ccccc2)n(C)c1=O	Pf growth 48h 5.2µM
CC1CCN(Cc2c(C(=O)N/N=C/c3ccc(OC(C)C)cc3)nnn2-c2nonc2N)CC1	Pf growth 48h inconclusive
Cc1nc2sc(-c3ccccc3)cc2c(=O)n1-n1cccc1	CHX counter 42, Shiga toxin inh 113
Cc1ccc2oc(=O)c3cnn(CC(=O)NCCN4CCOCC4)c3c2c1	Pf growth 96h 9.28µM
O=C(Nc1ccc(Br)cn1)c1cccc(C(=O)Nc2ccc(Br)cn2)c1	none (no result: Pf growth 48h)
COc1cn(-c2ccccc2)nc1C(=O)Nc1ccccc1	CHX counter 46.9, Shiga toxin inh 81.7
O=C(CCC(=O)c1cccs1)Nc1ccccc1F	CHX counter 16.5
Cc1nn(Cc2ccccc2)c(C)c1C(=O)OCC(=O)c1cc(C)n(C2CC2)c1C	Pf growth 48h 14.7µM (no result: Pf growth 96h)
CC(C)CCn1c2ccccc2c2cc(CC(N)=O)ccc21	Pf growth 96h inconclusive, Pf growth 48h inconclusive
CC(=O)Nc1cc(NC(C)=O)cc(-c2nc3ccccc3[nH]2)c1	Pf growth 96h 10µM
COc1ccc(C(=O)O/N=C(\N)Cc2ccc([N+](=O)[O-])cc2)c(OC)c1	Pf growth 96h inconclusive, Pf growth 48h inconclusive
CC(C)CC(=O)N=C1SC2CS(=O)(=O)CC2N1Cc1ccccc1Cl (stereo unspecified)	none
CCOc1cc2c(cc1/C=C1/NC(=O)N(CC(=O)OC)C1=O)OCO2	Pf growth 96h inconclusive (no result: NS1 function inh)
C=CCn1cccc(C(=O)Nc2ccc(C)cc2)c1=O	CHX counter 77, Shiga toxin inh 102 (no result: Pf growth 48h)
CC1CCCN(Cc2c(O)ccc3c4c(c(=O)oc23)CCCC4)C1 (stereo unspecified)	Pf growth 96h 1.5µM, Pf growth 48h 1.3µM
COc1cccc(OCC(=O)O/N=C(\N)c2ccc(OC)c(OC)c2)c1	Pf growth 96h 6.57µM
CCc1ccc(CN2CCN(C(=O)c3ccco3)CC2)cc1	none
CC(=O)Nc1ccc(S(=O)(=O)NC2CC2)cc1	none (no result: Shiga toxin inh)
CC(C)[N+]1=C2C=CC=CC=C2SC12C([N+](=O)[O-])=CC(=[N+]([O-])[O-])C=C2[N+](=O)[O-] (stereo unspecified)	none
COc1ccc(C(=O)/C=C/Nc2ccc(C)cn2)cc1OC	SARS PLP yeast inconclusive, CHX counter 38.0, Shiga toxin inh 75.4
CC(C)CNc1oc(-c2ccccc2Cl)nc1C#N	CHX counter 13.5, Shiga toxin inh 29.0
CC(SC1=NCCS1)C(=O)Nc1nnc(-c2ccc(Cl)cc2)s1 (stereo unspecified)	CHX counter 12, Shiga toxin inh 29
COc1cccc(-n2c(SCC(=O)NCC3CCCO3)nc3c(c2=O)SCC3)c1 (stereo unspecified)	none
COc1ccc(C2Nc3ccccc3C(=O)N2c2ccc(C)cc2)cc1COc1ccccn1 (stereo unspecified)	CHX counter 37
Cc1ccc(N(C(=O)Cn2nnc(-c3cccs3)n2)C(C(=O)NC2CCCC2)c2ccncc2)cc1 (stereo unspecified)	Pf growth 48h inconclusive
Cc1ccc(NC(=O)CCc2c[nH]c3ccccc23)nc1	CHX counter 11, Shiga toxin inh 35, Pf growth 96h inconclusive, Pf growth 48h inconclusive
O=[N+]([O-])c1cccc(-c2noc(-c3ccco3)n2)c1	CHX counter 27.6, Shiga toxin inh 63.3
CC(Oc1ccc(C#N)cc1)C(=O)c1ccc(F)c(F)c1 (stereo unspecified)	Pf growth 96h inconclusive, Pf growth 48h inconclusive
NC(=S)N/N=C/c1ccccc1OC(=O)/C=C/c1ccccc1	Pf growth 96h inconclusive, Pf growth 48h inconclusive
C/C(CCc1ccccc1)=N/NC(=O)C(=O)NCc1ccccc1	none
O=C(NCc1ccc(Cl)cc1)c1cccc(NC(=O)c2ccccc2)c1	Pf growth 96h inconclusive
CCN(CC)CCNCc1nc2ccccc2c(=O)n1-c1ccc(F)cc1	none
CCOC(=O)c1[nH]c2ccc(OC)cc2c1NC(C)=O	none (no result: Pf growth 48h)

Assay outcomes: PubChem BioAssay, National Center for Advancing Translational Sciences (NCATS)
